Laboratory results published in PubChem BioAssay (NCI).
This is part of a sample that, as a whole, favours compounds with a hit. Of some 79,000 tested, about 15% had one in any assay. Values without a mark were called inactive. The source made the active and inactive calls. No stated cut-off is given here; in the data, active means growth inhibition above about 70%; inactive means the rest. Where a SMILES comes first, the peptide text is derived from it. [ ]: non-standard residue; d: D form. The star is where a group is joined. ξ: configuration not given here. Cbz = O=C(OCc1ccccc1)*; ξP = O=C(O)C1CCCN1

What was measured:
[1] = NCI Yeast Anticancer Drug Screen. Data for the rad50 strain (AID 155);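 further: 0% = growth of vehicle-only cultures of the same strain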; settings: S. cerevisiae rad50 strain growth inhibition; at 50.0 µM; stronger effect = higher value
In short: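 Cells are treated with compound, grown, and their growth is then scored against vehicle-only cultures of the same repair-deficient yeast strain.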

[2] = NCI Yeast Anticancer Drug Screen. Data for the mec2-1 strain (AID 157); settings: S. cerevisiae mec2-1 strain, at 50.0 µM, stronger effect = higher value
In short: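 Mutant yeast (mec2-1) grown with compound; growth inhibition relative to vehicle control reported.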

[3] = NCI Yeast Anticancer Drug Screen. Data for the sgs1 mgt1 strain (AID 161);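 further: 0% = growth of cultures given vehicle only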; settings: S. cerevisiae sgs1 mgt1 strain, at 50.0 µM, stronger effect = higher value
In short: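 Yeast cells carrying a defined DNA-repair defect were exposed to test compounds. Growth inhibition was measured relative to vehicle-treated controls.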

[4] = NCI Yeast Anticancer Drug Screen. Data for the cln2 rad14 strain (AID 165);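 further: 0% = growth equal to vehicle treated cultures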; settings: S. cerevisiae cln2 rad14 strain, at 50.0 µM, stronger effect = higher value
In short: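 Readout is yeast growth inhibition versus vehicle-treated controls, using a strain with cln2 and rad14 alterations exposed to compound.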

[5] = NCI Yeast Anticancer Drug Screen. Data for the bub3 strain (AID 167); settings: S. cerevisiae bub3 mutant strain, at 50.0 µM, stronger effect = higher value
In short: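 Part of a panel of yeast mutants defective in DNA damage repair or cell cycle regulation. Each strain is grown with compound, and inhibition is calculated relative to solvent-treated cultures.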

[6] = NCI Yeast Anticancer Drug Screen. Data for the mlh1 rad18 strain (AID 175); settings: S. cerevisiae mlh1 rad18 strain growth inhibition; at 50.0 µM; stronger effect = higher value
In short: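 Genetically defined yeast (DNA repair-deficient) exposed to compounds; growth inhibition determined relative to vehicle.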

Row | Compound | growth inhibition [1] | growth inhibition [2] | growth inhibition [3] | growth inhibition [4] | growth inhibition [5] | growth inhibition [6]
1 | CN1C(=O)C(=O)C(c2ccccc2)(c2ccccc2)C1=O | 9.45% | -4.55% | 12.4% | -53.2% | 8.75% | -10.8%
2 | Cc1ccc(N)c(C(=O)Nc2ccc(Br)cc2)c1 | -19.6% | -18.6% | -10.1% | -8.85% | -17.6% | -16.6%
3 | CCOC(=O)CC(C(=O)OCC)C(=O)OCC | -7.4% | -11.4% | -8.1% | -6.35% | 5.45% | -4.1%
4 | O=C(C[n+]1cccc(C(=O)Nc2ccccc2)c1)Nc1ccc(Cl)cc1 | -2.65% | -0.7% | -2.35% | 0.35% | 6.7% | 7.35%
5 | CCCCCCCCCC(=O)N/N=C/c1c[nH]c2ccccc12 | 0.95% | 28.4% | 20.7% | -8.75% | 29.1% | 21.9%
6 | CC(=O)Nc1ccc(-c2nnc(SCC(=O)Nc3ccccc3C)o2)cc1 | -6.55% | -5.25% | -19.9% | 4.65% | -8.55% | -18.1%
7 | c1ccc2oc(C34OC5CC(CC(C5)O3)O4)nc2c1 | 24.8% | 13.2% | 21.9% | 11.1% | 0.5% | 10%
8 | CC(=O)OCC1OC(SC2=NC(=O)/C(=C/c3ccccc3)S2)C(OC(C)=O)C(OC(C)=O)C1OC(C)=O (stereo unspecified) | 40.2% | 35.4% | 55.4% | 15.8% | -4.1% | 43.8%
9 | O=C(CNC(=O)OCc1ccccc1)NCC(=O)N1CCCC1C(=O)O (stereo not drawn) (Cbz-Gly-Gly-[ξP]-OH) | -1.6% | 1.15% | -4.45% | 0.25% | -3.65% | -23.6%
10 | O=c1ccn(C2OC(CO)C(O)C2Cl)c(=O)[nH]1 (stereo unspecified) | -6.7% | -42.1% | -11.4% | 10.2% | 4.9% | -14.4%
11 | CCCCC(CC)OC(=O)c1cccc(C)c1 (stereo unspecified) | 9.15% | 2.25% | 17.8% | -7.4% | -0.05% | 7.1%
12 | O=C1NC(CN2CCC(O)CC2)C(=O)NC1CN1CCC(O)CC1 (stereo unspecified) | 0.6% | 7.7% | -10.2% | 2.4% | -1.05% | -0.35%
13 | C=C(C)/C=N/NS(=O)(=O)c1ccc(C)cc1 | -14.6% | 9.65% | 6.7% | -26.1% | -18.1% | 4.9%
14 | COc1ccc(CC(N)C(=O)OC(C)C)cc1 (stereo unspecified) | -16.3% | -12.3% | -5.05% | -36% | 11% | 1.4%
15 | O=C(O)C(c1ccc(-c2ccccc2)cc1)C1CCCCC1 (stereo unspecified) | 47.9% | 26.4% | 50.2% | 3.35% | 45% | 40.5%
16 | CCC[C@@H]1CCCC[C@H]1C | 0.55% | -1.95% | -5.3% | -2.2% | -14.2% | 0.5%
17 | COc1cccc2c1[C@H]1CO[C@H]3C4C[C@H](C(=O)O)C([C@@H](C2)N13)N4C (stereo partly specified) | 3.25% | 4.4% | 8.35% | -12.1% | -4.7% | -2.5%
18 | O=C(NC1CCCCC1)OC/C=C\c1ccccc1 | 7.2% | -12.7% | -7.8% | -6.95% | 12.3% | 3.8%
19 | COc1ccc2c(c1OC(C)=O)C1=CC(OC(C)=O)=CCC13CCN(C)C3C2 (stereo unspecified) | 2.75% | -0.15% | -10.8% | -4.7% | -6.4% | -0.15%
20 | O=C(COc1c(Cl)c(Cl)c(Cl)c(Cl)c1Cl)Nc1cccc(Cl)c1 | 18.9% | 2% | 5.25% | 15.2% | 21.3% | 22.8%
21 | O=[N+]([O-])c1ccc(-c2ccccc2CO)cc1 | -9.55% | -10.2% | -25.6% | -33.5% | -6.95% | -26.6%

Row | Compound | growth inhibition [1] | growth inhibition [2] | growth inhibition [3] | growth inhibition [4] | growth inhibition [5] | growth inhibition [6]
22 | C=C1c2c(cc3c(c2O)c(=O)c2ccccc2n3C)OC1(C)C | -31.2% | -36.6% | -23.1% | -24.3% | -25.8% | -25.4%
23 | O=C(CSc1nnc(Cc2ccccc2)o1)Nc1ccc([N+](=O)[O-])cc1 | 11.2% | 15.1% | 5.65% | 10.5% | 19% | -7.15%
24 | CCCCn1c(-c2ccccc2)cs/c1=N\NC(=O)Cn1c(C)nc2ccccc21 | -30.8% | -8.3% | -8.4% | 18.9% | -3.25% | -16.8%
25 | N#C/C(=C/c1cccc2ccccc12)C(N)=O | 21.6% | 32.9% | 28.4% | 6.2% | 28.6% | 26.1%
26 | CCCCOC(=O)c1cc2ccccc2oc1=O | 34.5% | 9.9% | 25.1% | 15.7% | 27.2% | 34%
27 | O=C(O)/C(Br)=C(\Br)c1ccccc1 | 23.9% | 15.8% | 14.6% | 14.4% | 1.55% | 12.5%
28 | O=c1nc2n(cc1/C=C\Br)C1CC(O)C(CO2)O1 (stereo unspecified) | -51% | -24.6% | -24.1% | 13.3% | -1.5% | -23.6%
29 | Cc1c2ccccc2c(CN(C)CC(=O)NCC(=O)NCC(=O)O)c2ccccc12 | 97.5% (active) | 97.7% (active) | 97.5% (active) | 97.5% (active) | 98.2% (active) | 98.5% (active)
30 | CN(C)C1C(=O)c2ccccc2C1=O | -34.6% | -27.6% | -29.5% | -5.1% | 0.05% | -14.8%
31 | COc1ccc(/C=C2\CCC(C)(CN(C)C)C2=O)cc1 (stereo unspecified) | 36.5% | 14.6% | 8.15% | 21.1% | 4.35% | 43%
32 | O=C1CCCc2[nH]c(=O)ccc21 | 13% | -3.1% | 0% | -7.95% | 0.3% | 9.9%
33 | CCN(CC(=O)NC(=O)c1ccccc1)c1ccccc1 | -1.75% | -14% | -4.75% | -34.5% | 5.5% | -12.7%
34 | CN(CCN1CCOCC1)C(c1ccccc1)c1ccccc1 | 83.7% (active) | 66.3% | 87.9% (active) | 61.8% | 52.4% | 67.4%
35 | C=CC[Si](CC=C)(CC=C)OCC | 22.5% | -17.6% | 4.05% | 7% | -6% | 17.4%
36 | CCOC(=O)C1=C(C)N(Cc2ccccc2)C2(O)C1=CC(=O)C(Cl)=C2Cl (stereo unspecified) | 72.8% (active) | 45.5% | 46.8% | 54.9% | 49.5% | 42.4%
37 | COC(=O)NC(=O)CCC(=O)O | -0.15% | -2.8% | 0.95% | -45.3% | 7% | 12.8%
38 | C=C1CC2OC(=O)C(=C)C2C(OC(=O)c2ccccc2)/C=C(\C)CCC1OC(=O)c1ccccc1 (stereo unspecified) | -13.7% | -3.25% | -11.2% | -39.3% | -0.85% | -21.4%
39 | O=c1[nH]c2ccccc2nc1/C=C\NC(=S)Nc1cc(Cl)ccc1Cl | -45.5% | -32.1% | -44.1% | -14.8% | -30.6% | -40.1%
40 | CC(C)Cc1ncnc2n[nH]nc12 | 1.65% | 8.5% | 35.5% | 35.4% | 20.4% | 17.8%
41 | CC(C)NC(c1ccccc1)c1ccccc1 | 0.3% | -11.7% | -6.9% | 10.2% | 1.6% | 2.9%
